Inconclusive results are not listed. Active and inactive are the calls of the source. The call rests on the fitted dose curve.
Assays:
[1] = Primary qHTS for inhibitors of SARS-S pseudo-typed particle cell entry (AID 1479145); conditions: outcome: dose series up to 57.1 µM unless noted; further: nearly all actives have a fitted effect of over 45% in size; on activity change, negative = inhibition: on the % scale 0 is the no-effect control and ±100 the full control effect
[2] = Primary qHTS for Huh7 cytotoxicity: counterscreen for inhibitors of MERS-S pseudotyped particle cell entry (AID 1479147); conditions: outcome: dose series up to 57.1 µM unless noted; on activity change, negative = cytotoxicity: on the % scale 0 is the no-effect control and ±100 the full control effect
[3] = Primary qHTS for inhibitors of MERS-S pseudo-typed particle cell entry (AID 1479149); conditions: outcome: dose series up to 57.1 µM unless noted; further: nearly all actives have a fitted effect of over 60% in size; on activity change, negative = inhibition: on the % scale 0 is the no-effect control and ±100 the full control effect
[4] = Primary qHTS for Vero E6 cytotoxicity: counterscreen for inhibitors of SARS-S pseudo-typed particle cell entry (AID 1479150); conditions: outcome: dose series up to 57.1 µM unless noted; on activity change, negative = cytotoxicity: on the % scale 0 is the no-effect control and ±100 the full control effect
[5] = Cytotoxicity counterscreen for inhibitors of SARS-CoV-2 cell entry (AID 1645845); conditions: outcome: dose series up to 57.1 µM unless noted; further: nearly all actives have a fitted effect of over 50% in size
How it was run: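 ATP-content luminescence (ATPLite 1step, 15 min RT) read after 48 h compound exposure of Expi293F cells stably expressing human ACE2; normalized to cells-only wells and media-only wells.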

[6] = Primary qHTS to identify inhibitors of SARS-CoV-2 cell entry (AID 1645846); conditions: SARS-CoV-2 pseudovirus cell entry assay, luminescence; activity change, negative = inhibition: at 57.1 µM (top of the series) unless noted; further: nearly all actives have a fitted effect of over 45% in size
How it was run: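 HEK293 cells stably expressing human ACE2, pre-treated 1 h with compound, then infected with MLV particles pseudotyped with Wuhan-Hu-1 spike (C-terminal 19-aa truncation). Luciferase luminescence after 48 h at 37 °C, normalised to spike PP and bald PP.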

CC(=O)c1cc2cccc(OCC(O)CNC(C)C)c2o1 (stereo unspecified)
inactive: Potency [1] | Potency [2] | Potency [3] | Potency [4] | Potency [5]

COC(=O)N[C@H](C(=O)N1CCC[C@H]1c1ncc(-c2ccc3c(c2)O[C@@H](c2ccccc2)n2c-3cc3cc(-c4cnc([C@@H]5CCCN5C(=O)[C@@H](NC(=O)OC)C(C)C)[nH]4)ccc32)[nH]1)C(C)C
inactive: Potency [1] | Potency [2] | Potency [3] | Potency [4] | Potency [5]

CC1=CC(O)CC(C)(C)C1/C=C/C(C)=C/C=C/C(C)=C/C=C/C=C(C)/C=C/C=C(C)/C=C/C1=C(C)CC(O)CC1(C)C (stereo unspecified)
inactive: Potency [1] | Potency [2] | Potency [3] | Potency [4] | Potency [5]

OC[C@H]1O[C@@H](OC[C@H]2O[C@@H](O[C@@H]3[C@@H](O)[C@H](O)O[C@H](CO)[C@H]3O)[C@H](O)[C@@H](O[C@@H]3O[C@H](CO)[C@@H](O)[C@H](O)[C@H]3O)[C@@H]2O)[C@H](O)[C@@H](O)[C@@H]1O
inactive: Potency [1] | Potency [2] | Potency [3] | Potency [4] | Potency [5]

C=C[C@@H]1C[C@]1(NC(=O)[C@@H]1C[C@@H]2CN1C(=O)[C@H](C(C)(C)C)NC(=O)O[C@@H]1C[C@H]1CCCCCc1nc3ccc(OC)cc3nc1O2)C(=O)NS(=O)(=O)C1CC1
inactive: Potency [1] | Potency [2] | Potency [3] | Potency [4] | Potency [5]

CC(C)C(=O)OCC(=O)[C@@]12OC(C3CCCCC3)O[C@@H]1C[C@H]1[C@@H]3CCC4=CC(=O)C=C[C@]4(C)[C@H]3[C@@H](O)C[C@@]12C (stereo partly specified)
inactive: Potency [1] | Potency [2] | Potency [3] | Potency [4] | Potency [5]

CCCc1ccc(C(=O)O)cc1
inactive: Potency [1] | Potency [2] | Potency [3] | Potency [4] | Potency [5]

NC(Cc1cc(I)c(Oc2cc(I)c(O)c(I)c2)c(I)c1)C(=O)O (stereo unspecified)
inactive: Potency [1] | Potency [2] | Potency [3] | Potency [4] | Potency [5]

C[C@H](NCCc1ccc(O)cc1)[C@H](O)c1ccc(O)cc1
inactive: Potency [1] | Potency [2] | Potency [3] | Potency [4] | Potency [5]

C[N+](C)(C)CCOP(=O)([O-])OP(=O)(O)OC[C@H]1OC(n2ccc(N)nc2=O)[C@H](O)[C@@H]1O (stereo partly specified)
inactive: outcome [1] inactive [at 0.573 µM] | outcome [2] inactive [at 0.573 µM] | outcome [3] inactive [at 0.573 µM] | outcome [4] inactive [at 0.573 µM] | outcome [5] inactive [at 0.702 µM]

CC(C)[C@H]1CC[C@H](C)C[C@H]1O
inactive: Potency [1] | Potency [2] | Potency [3] | Potency [4] | Potency [5]

O=C(OC1C[C@@H]2CC3C[C@@H](C1)N2CC3=O)c1c[nH]c2ccccc12 (stereo partly specified)
inactive: Potency [1] | Potency [2] | Potency [3] | Potency [4] | Potency [5]

CCC(C)C(NC(=O)C(Cc1ccc(O)cc1)NC(=O)C(NC(=O)C(CCCN=C(N)N)NC(=O)C(N)CC(=O)O)C(C)C)C(=O)NC(Cc1cnc[nH]1)C(=O)N1CCCC1C(=O)NC(Cc1ccccc1)C(=O)O (stereo unspecified)
inactive: Potency [1] | Potency [2] | Potency [3] | Potency [4] | Potency [5]

CCOC(=O)[C@H](C)C[C@@H](Cc1ccc(-c2ccccc2)cc1)NC(=O)CCC(=O)O
inactive: Potency [1] | Potency [2] | Potency [3] | Potency [4] | Potency [5]

COC(F)(F)C(Cl)Cl
inactive: Potency [1] | Potency [2] | Potency [3] | Potency [4] | Potency [5]

CCCC(=O)O[C@]1(C(=O)COC(C)=O)CC[C@H]2C3C[C@H](F)C4=CC(=O)C=C[C@]4(C)[C@@]3(F)[C@@H](O)C[C@@]21C (stereo partly specified)
inactive: Potency [1] | Potency [2] | Potency [3] | Potency [4] | Potency [5]

CNC[C@@H]1CC[C@@H](N)[C@@H](O[C@H]2[C@H](O)[C@@H](O[C@H]3OC[C@](C)(O)[C@H](NC)[C@H]3O)[C@H](N)C[C@@H]2N)O1
inactive: Potency [1] | Potency [2] | Potency [3] | Potency [4] | Potency [5]

CC(C)(CO)C(O)C(=O)NCCCC(=O)O (stereo unspecified)
inactive: Potency [1] | Potency [2] | Potency [3] | Potency [4] | Potency [5]

CCCCOC(=O)C(=O)Nc1cccc(-c2nn[nH]n2)c1
inactive: Potency [1] | Potency [2] | Potency [3] | Potency [4] | Potency [5]

O=C(Cn1c(=O)sc2ccc(Cl)cc21)N1CCN(CCO)CC1
inactive: Potency [1] | Potency [2] | Potency [3] | Potency [4] | Potency [5]

CC(C)(C)NC(=O)[C@H]1CC[C@H]2[C@@H]3CC=C4C=C(C(=O)O)CC[C@]4(C)[C@H]3CC[C@]12C
inactive: Potency [1] | Potency [2] | Potency [3] | Potency [4] | Potency [5]

O=C(N[C@H]1CCS[C@H]2CCC[C@@H](C(=O)O)N2C1=O)[C@@H](S)Cc1ccccc1
inactive: Potency [1] | Potency [2] | Potency [3] | Potency [4] | Potency [5]

O=c1[nH]cnc2c([C@@H]3N[C@H](CO)[C@@H](O)[C@H]3O)c[nH]c12
inactive: Potency [1] | Potency [2] | Potency [3] | Potency [4] | Potency [5]

[2H]N[C@@H](Cc1ccccc1)C(=O)N1CCC[C@H]1C(=O)N[C@@H](CCCNC(=N)N)C(=O)N1CCC[C@H]1C(=O)NCC(=O)NCC(=O)NCC(=O)NCC(=O)N[C@@H](CC(N)=O)C(=O)NCC(=O)N[C@@H](CC(=O)O)C(=O)N[C@@H](Cc1ccccc1)C(=O)N[C@@H](CCC(=O)O)C(=O)N[C@@H](CCC(=O)O)C(=O)N[C@H](C(=O)N1CCC[C@H]1C(=O)N[C@@H](CCC(=O)O)C(=O)N[C@@H](CCC(=O)O)C(=O)N[C@@H](Cc1ccc(O)cc1)C(=O)N[C@@H](CC(C)C)C(=O)O)[C@@H](C)CC
inactive: activity change, negative = inhibition [1] -29.4% [at 11.4 µM] | outcome [2] inactive [at 11.4 µM] | activity change, negative = inhibition [3] -9.94% [at 11.4 µM] | activity change, negative = cytotoxicity [4] -0.847% [at 11.4 µM] | activity change, negative = cytotoxicity [5] 2.97% [at 11.3 µM]

CS(=O)(=O)OCC(O)C(O)COS(C)(=O)=O (stereo unspecified)
inactive: Potency [1] | Potency [2] | Potency [3] | Potency [4] | Potency [5]

CCOc1ccc(Cc2cc([C@@]34OC[C@@](CO)(O3)[C@@H](O)[C@H](O)[C@H]4O)ccc2Cl)cc1
inactive: Potency [1] | Potency [2] | Potency [3] | Potency [4] | Potency [5]

OC[C@H]1O[C@@H](OCCc2ccc(O)cc2)[C@H](O)[C@@H](O)[C@@H]1O
inactive: Potency [1] | Potency [2] | Potency [3] | Potency [4] | Potency [5]

CC1(C)S[C@@H]2[C@H](NC(=O)[C@H](NC(=O)N3CCNC3=O)c3ccccc3)C(=O)N2C1C(=O)O (stereo partly specified)
inactive: Potency [1] | Potency [2] | Potency [3] | Potency [4] | Potency [5]

[2H]C([2H])([2H])C(CCC[C@@H](C)[C@H]1CC[C@H]2/C(=C/C=C3\C[C@@H](O)C[C@H](O)C3=C)CCC[C@]12C)C([2H])([2H])[2H]
inactive: Potency [1] | Potency [2] | Potency [3] | Potency [4] | Potency [5]

CCOC(=O)[C@H](CCc1ccccc1)N[C@H](C)C(=O)N1C2CCCCC2C[C@H]1C(=O)O (stereo partly specified)
inactive: Potency [1] | Potency [2] | Potency [3] | Potency [4] | Potency [5]

OC[C@H]1O[C@@H](O)[C@H](O)[C@@H](O)[C@@H]1O
inactive: Potency [1] | Potency [2] | Potency [3] | Potency [4] | Potency [5]

O=C(OCCN(CCO)CCO)c1ccccc1O
inactive: Potency [1] | Potency [2] | Potency [3] | Potency [4] | Potency [5]

Cc1cccc(C)c1NC(=O)C1CCCCN1C (stereo unspecified)
inactive: Potency [1] | Potency [2] | Potency [3] | Potency [4] | Potency [5]

CCC=CCC=CCC=CCCCCCCCC(=O)O
inactive: Potency [1] | Potency [2] | Potency [3] | Potency [4] | Potency [5] | Potency [6]
